Source: PubChem BioAssay AID1159580 (chemical genetic matrix, 2015)
“And” between values parts separate entries of the source, which are not always exact repeats. Equal entries are not always repeated. Screen size: about 5,500 compounds; about 2,000 (36%) were called active. Roughly 18% stayed inconclusive and do not appear here. Cut-off read from the data, not from the text of the source: active = normalized growth mostly below about 0.91 (no sharp cut-off); inconclusive = no clear call, values can overlap the other calls; inactive = mostly above about 0.92. Some of the results follow.

Assay: chemical genetic growth profiling, strain panel (AID 1159580);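 note: tested at 20 µM; growth read once vehicle control cultures reached saturation at 30 °C; 1 = growth at the plate median or of vehicle wells; lower values mean less growth of the strain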
Conditions: S. cerevisiae deletion strains, growth OD

Measured: normalized growth

CC1[C@H](C)OC(=O)CC(O)CC(O)CC(O)CCC(O)C(O)C[C@]2(O)CC(O)C(C(=O)O)C(CC(OC3O[C@H](C)[C@@H](O)[C@H](N)[C@@H]3O)/C=C/C=C/C=C/C=C/CC/C=C/C=C/[C@H](C)[C@H]1O)O2 (stereo partly specified)
inactive: locus YBL061C, strain skt5, hits give low values 0.931 | locus YBR023C, strain chs3, hits give low values 0.918 | locus YBR279W, strain paf1, hits give low values 0.982 | locus YCL016C, strain dcc1, hits give low values 0.971 | locus YDL005C, strain med2, hits give low values 0.953 | locus YDL040C, strain nat1, hits give low values 0.995 | locus YDR137W, strain rgp1, hits give low values 0.914 | locus YDR159W, strain sac3, hits give low values 1.04 | locus YDR392W, strain spt3, hits give low values 1.11 | locus YER016W, strain bim1, hits give low values 0.961 | locus YER111C, strain swi4, hits give low values 0.959 | locus YGL167C, strain pmr1, hits give low values 0.996 | locus YIL073C, strain SPO22, hits give low values 0.987 | locus YJL095W, strain BCK1 (second series), hits give low values 0.994 | locus YJL154C, strain vps35, hits give low values 0.985
active: locus YAL013W, strain DEP1, hits give low values 0.0554 | locus YAL021C, strain ccr4, hits give low values 0.186 | locus YAL026C, strain drs2, hits give low values 0.0661 | locus YAL030W, strain snc1, hits give low values 0.824 | locus YBR009C, strain hhf1, hits give low values 0.557 | locus YBR021W, strain FUR4, hits give low values 0.369 | locus YBR171W, strain sec66, hits give low values 0.0858 | locus YBR229C, strain ROT2, hits give low values 0.206 | locus YCL011C, strain gbp2, hits give low values 0.223 | locus YCL029C, strain bik1, hits give low values 0.425 | locus YCL069W, strain vba3, hits give low values 0.849 | locus YCR088W, strain abp1, hits give low values 0.0729 | locus YDL035C, strain GPR1, hits give low values 0.0678 | locus YDL074C, strain BRE1, hits give low values 0.144 | locus YDL101C, strain DUN1, hits give low values 0.188 | locus YDL134C, strain PPH21, hits give low values 0.592 | locus YDL185W, strain tfp1, hits give low values 0.0687 | locus YDL192W, strain arf1, hits give low values 0.133 | locus YDR001C, strain nth1, hits give low values 0.815 | locus YDR069C, strain doa4, hits give low values 0.858 | locus YDR101C, strain arx1, hits give low values 0.119 | locus YDR150W, strain NUM1, hits give low values 0.0676 | locus YDR162C, strain NBP2, hits give low values 0.0472 | locus YDR195W, strain ref2 0.466 | locus YDR297W, strain sur2, hits give low values 0.828 | locus YDR318W, strain mcm21, hits give low values 0.194 | locus YDR334W, strain swr1, hits give low values 0.415 | locus YDR335W, strain msn5, hits give low values 0.904 | locus YDR388W, hits give low values 0.0675 | locus YDR502C, strain sam2, hits give low values 0.0781 | locus YEL003W, strain gim4, hits give low values 0.154 | locus YEL037C, strain rad23, hits give low values 0.723 | locus YEL061C, strain CIN8 (second series), hits give low values 0.815 | locus YEL061C, strain CIN8, hits give low values 0.0554 | locus YER015W, strain faa2, hits give low values 0.822 | locus YER110C, hits give low values 0.188 | locus YER155C, strain BEM2 (second series), hits give low values 0.633 | locus YER155C, strain BEM2, hits give low values 0.122 | locus YER167W, strain BCK2, hits give low values 0.0855 | locus YFR010W, strain ubp6, hits give low values 0.137 | locus YGL078C, strain dbp3, hits give low values 0.0582 | locus YGL086W, strain mad1, hits give low values 0.124 | locus YGL173C, strain kem1, hits give low values 0.799 | locus YGL227W, strain vid30, hits give low values 0.061 | locus YGL240W, strain doc1, hits give low values 0.537 | locus YGL248W, strain PDE1, hits give low values 0.646 | locus YGL253W, strain hxk2, hits give low values 0.44 | locus YGR078C, strain PAC10, hits give low values 0.0638 | locus YGR135W, strain pre9, hits give low values 0.0907 | locus YGR229C, strain SMI1, hits give low values 0.0609 | locus YGR252W, strain gcn5, hits give low values 0.385 | locus YHR013C, strain ard1, hits give low values 1.35 [resistant] | locus YHR027C, strain rpn1, hits give low values 0.77 | locus YHR030C, strain SLT2, hits give low values 0.179 and 0.0985 | locus YHR079C, strain IRE1 (second series), hits give low values 0.312 | locus YHR079C, strain IRE1, hits give low values 0.102 | locus YHR094C, strain hxt1, hits give low values 0.302 | locus YHR129C, strain ARP1, hits give low values 0.129 | locus YHR142W, strain chs7, hits give low values 0.658 | locus YHR200W, strain rpn10, hits give low values 0.0755 | locus YIL066C, strain RNR3, hits give low values 0.51 | locus YIL125W, strain kgd1, hits give low values 0.0583 | locus YIR030C, strain dcg1, hits give low values 0.182 | locus YJL092W, strain hpr5, hits give low values 0.402 | locus YJL095W, strain BCK1, hits give low values 0.567 and 0.099 | locus YJL115W, strain asf1, hits give low values 0.887 | locus YJL129C, strain trk1, hits give low values 1.2 [resistant] | locus YJL134W, strain LCB3, hits give low values 0.372 | locus YJL164C, strain tpk1, hits give low values 0.775 | locus YJL166W, strain qcr8, hits give low values 0.789 | locus YJL168C, strain set2, hits give low values 0.199 | locus YJL187C, strain SWE1 (second series), hits give low values 0.168 | locus YJL187C, strain SWE1, hits give low values 0.846 | locus YJR043C, strain POL32, hits give low values 0.0611 | locus YJR066W, strain TOR1, hits give low values 0.0213 | locus YJR075W, strain HOC1, hits give low values 0.0672
